Assay outcomes as filed in PubChem.
This is a sample that favours compounds with a hit; in the whole collection about 3.3% have one here.
MITF act = activators of MITF-driven TRPM1 promoter reporter, primary screen, cell-based, SK-MEL-5, luciferase, single point; activation, % at 12.5 µM; SK-MEL-5 TRPM1-promoter luciferase, 24 h; % of positive control, neutral wells = 0; AID 588334, 2011; 300,000 compounds, 0.75% hits;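 active = mean activation of at least 80% with every replicate also reaching 80%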;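 note: 0% = neutral control wells and 100% = parthenolide positive control wells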
GAA850 FXN act = FXN promoter activators, primary screen, cell-based, luciferase luminescence, HEK293 lucGAA850; 360,000 compounds, 0.56% hits; HEK293 lucGAA850 FXN promoter luciferase reporter, 24 h; percent of 10 µM SAHA response; activation, % at 6 µM; AID 540364, 2011;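 active = activation above the average of all compounds screened plus 3 SD, cutoff fixed separately per campaign, cut at about 7.5% in these data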;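 note: 0% = DMSO wells and 100% = 10 µM SAHA wells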
C2C12 statin = suppressors of statin myotoxicity in C2C12 myotubes, primary screen, cell-based, single point, plate reader; 330,000 compounds, 0.78% hits; rescue of ATP level, % at 7.49 µM; C2C12 myotubes + simvastatin, ATP luminescence, 48 h; scaled: DMSO 0, geranylgeraniol control 100;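 active = mean ATP rescue above about 67%, or every replicate alone reaching that limit, limit read from the data, passing the limit was not always enough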;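 note: myotubes were challenged with 10 µM simvastatin during compound exposure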
Wnt act = Wnt/beta-catenin pathway activators, primary screen, cell-based, plate reader, single point; Wnt/beta-catenin reporter cell assay, activator; activation, % at 9.35 µM; 300,000 compounds, 1.2% hits; AID 743398, 2014; in the data active = activation above about 30%, passing the limit was not always enough;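 note: 0% = neutral control wells and 100% = positive control wells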
esBAF inh = Bmi1 luciferase reporter increase in mESCs, primary screen, esBAF inhibitor project, mouse ES cells, Bmi1 luciferase knock-in, single point. 24 h; 100% = twice the neutral-well signal. reporter increase, % at 12.5 µM. 350,000 compounds, 2% hits. AID 602393, 2012; in the data active = activation above about 40%;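 note: 0% = median of the plate's neutral control wells and 100% = double that signal; a rise in the Bmi1 reporter signal indicates esBAF inhibition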
GAA30 counter = GAA30 FXN promoter activators, confirmation, counter-screen for GAA850 frataxin promoter activator project, cell-based, luminescence, HEK293, lucGAA30, triplicate | HEK293 lucGAA30 FXN promoter luciferase, 24 h; DMSO = 0%, 5 µM ipriflavone = 100% | activation, % at 6 µM | shares compounds with GAA850 FXN act | 1,900 compounds, 66% hits;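 active = mean activation above the mean of solvent-only control wells plus 3 SD, cut at about 22% in these data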;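 note: counterscreen of GAA850 promoter hits where activity marks nonselective or luminescence artifacts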
GAA850 confirm = FXN GAA850 promoter activators in reporter cells, confirmation, cell-based, luminescence, HEK293 lucGAA850, triplicate | shares compounds with GAA850 FXN act | activation, % at 6 µM | 1,900 compounds, 86% hits | HEK293 lucGAA850 FXN promoter luciferase reporter, 24 h; 100% = activation by SAHA;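 active = mean activation above a set limit taken from the primary screen, cut at about 8% in these data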;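 note: 0% = DMSO wells and 100% = 10 µM SAHA wells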
* = called active by the depositor; nt = no result shown.

SMILES	MITF act	GAA850 FXN act	C2C12 statin	Wnt act	esBAF inh	GAA30 counter	GAA850 confirm
Oc1ccc(/C=N\Nc2nncc(-c3ccccc3)n2)cc1	-7	8.7*	63	3	39	40*	18*
CCOc1ccc(S(=O)(=O)Nc2ccccc2C(=O)Nc2ccccc2N2CCOCC2)cc1	1	8.3*	46	nt	-6	19	11*
COCCCNc1nc(SCc2ccccc2)nc2sc3c(c12)CCC3	nt	14*	-21	-2	7	31*	21*
S=c1[nH]nc(-c2ccncc2)n1/N=C/C=C/c1ccccc1	nt	-1	nt	6	nt	nt	nt
O=C(Nc1ccc(-c2nc3ccc(NC(=O)c4cccs4)cc3[nH]2)cc1)c1cccs1	-77	15*	nt	nt	nt	3	32*
Cc1nc(SCC(=O)c2cccs2)c2oc3ccccc3c2n1	nt	7.6*	nt	71*	nt	101*	39*
CCCC(=O)Nc1ccc2c(c1)C(=O)N(C)C[C@@H](OC)[C@@H](C)CN(C(C)=O)[C@H](C)CO2	nt	nt	-18	nt	-1	nt	nt
c1ccc(-n2cnnc2SCc2nc3ccccc3s2)cc1	nt	7.8*	6	51*	36	94*	26*
COc1ccc(S(=O)(=O)Nc2ccc3c(c2)C(=O)N([C@H](C)CO)C[C@@H](C)[C@H](CN(C)Cc2ccc(Cl)c(Cl)c2)OCCCC[C@H](C)O3)cc1	nt	nt	-81	nt	3	nt	nt
Cc1nc(N2N=C(c3ccc(Cl)cc3)CC2c2ccco2)sc1C(=O)N(C)C (stereo not given)	-5	11*	-25	10	20	26*	22*
O=C(C[C@H]1C[C@H]2c3cc(NC(=O)Cc4ccncc4)ccc3O[C@H]2[C@H](CO)O1)NCCc1ccccc1	nt	nt	6	nt	2	nt	nt
COc1ccc(-c2cc(-c3ccccc3O)[nH]n2)cc1	38	5	nt	nt	nt	nt	nt
COc1ccc(NC(=O)C2CCCN2S(=O)(=O)c2ccc3c(c2)CCC(=O)N3)cc1Cl (stereo not given)	5	9.1*	-15	-1	2	6	12*
Cc1ccc(NC(=O)C2C(=O)N(CCO)C3(C)CC2c2ccccc2O3)cc1 (stereo not given)	36	2	20	nt	35	nt	nt
COc1ccccc1CN1C[C@H](C)[C@@H](OC)CN(C)C(=O)c2ccc(NC(C)=O)cc2OC[C@@H]1C	nt	nt	-5	nt	1	nt	nt
CCC(=O)N(C)C[C@@H]1Oc2ncc(C3=CCCC3)cc2C(=O)N([C@@H](C)CO)C[C@H]1C	nt	nt	-27	nt	5	nt	nt
COCC(=O)N1C[C@@H](C)[C@H](OC)CN(C)C(=O)c2cc(NC(=O)NC(C)C)ccc2OC[C@H]1C	nt	nt	-20	nt	7	nt	nt
CC(C)CC#Cc1cnc2c(c1)C(=O)N([C@@H](C)CO)C[C@H](C)[C@@H](CN(C)C(=O)c1cnccn1)O2	nt	nt	-1	nt	3	nt	nt
CC[C@]12c3[nH]c4ccc(OC)cc4c3CCN1C(=O)C(CC(=O)NCC13CC4CC(CC(C4)C1)C3)C[C@@H]2C(=O)N1CCN(C(=O)c2ccco2)CC1 (stereo not given in full)	-6	15*	16	nt	9	2	11*
C[C@H]1CN([C@@H](C)CO)S(=O)(=O)c2ccc(C3=CCCCC3)cc2O[C@H]1CN(C)C(=O)C1CCCCC1	nt	nt	-13	nt	2	nt	nt
COc1cnn(-c2ccc(C)cc2)c(=O)c1SCc1ccccc1	65	7.9*	0	nt	-13	66*	25*
COCC(C)NC(=O)NC1(C(F)(F)F)Oc2ccc(Cl)cc2O1 (stereo not given)	nt	10*	4	nt	-8	20	18*
O=C(CSC1=NCCN1)Nc1cccc(C(F)(F)F)c1	-6	9.6*	nt	7	nt	25*	21*
O=c1sc(N2CCN(c3ccccc3F)CC2)nc2ccsc12	nt	7.9*	-17	54*	69*	106*	40*
COc1ccnc(NCc2ccc(Cl)cc2)c1C#N	19	10*	4	nt	-8	55*	20*
CN(C)CCCNC(=O)C[C@H]1CC[C@@H]2[C@H](COC[C@H](O)CN2CC2CCCC2)O1	nt	nt	12	nt	-7	nt	nt
